Laboratory results from PubChem BioAssay.
Active and inactive are the calls of the source. Unless noted, how the calls were made is not given here.

Tests used:
[1] = anti-His antibody binders, primary screen, artefact control for SMM control protein annotation, biochemical, small-molecule microarray, 635 nm fluorescence (AID 1128); details: anti-His Alexa647 antibody binding, higher = more signal;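 further: score merges feature fluorescence with signal-to-noise for each printed compound spot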
[2] = tested on: Human papillomavirus type 1a E7 protein (residues 1-88); test: HPV1a E7 small-molecule binders, primary screen, biochemical, small-molecule microarray, residues 1-88, 635 nm (AID 1129); details: small-molecule microarray binding, fluorescence 635 nm; higher = more signal
[3] = biological target: Focal adhesion kinase 1 (Homo sapiens) (UniProt Q05397); test: small-molecule microarray binders of FAK, primary screen, biochemical, 635/667 nm fluorescence, BSA, DTT (AID 1130); details: PTK2 binding, 635 nm fluorescence, higher = more signal;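 further: composite of spot emission at 667 nm and signal to noise over triplicate slides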
[4] = tested on: Fibrinogen (Alexa647-labelled); test: fibrinogen binders on compound microarrays, profiling panel, artefact control for SMM control-protein annotation, biochemical, small-molecule microarray, 635/667 nm fluorescence (AID 1131); details: fibrinogen-A647 binding fluorescence, higher = more signal;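 further: z-score merges 667 nm fluorescence with per-spot signal-to-noise over triplicate slides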
[5] = biological target: Follistatin (Homo sapiens) (UniProt P19883); test: follistatin binders on small-molecule microarrays, primary screen, biochemical, small-molecule microarray, 635/667 nm fluorescence (AID 1132); details: FST binding, 635 nm fluorescence, higher = more signal
[6] = biological target: Fibroblast growth factor 2 (Homo sapiens) (UniProt P09038); test: FGF2 binders on small-molecule microarrays, primary screen, biochemical, small-molecule microarray, 635/667 nm fluorescence (AID 1133); details: small-molecule microarray binding, FGF2, fluorescence 635/667; higher = more signal
[7] = mitochondrial membrane potential change in A549 cells, profiling panel, cell-based, JC-1 fluorescence, basal, 24 h, 100 nL (AID 1138); details: higher = more signal;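 further: A549 lung adenocarcinoma cells under basal conditions with no added stimulus; test concentration not given here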
[8] = tested on: Lefty1; test: Lefty1 binders on small-molecule microarrays, primary screen, biochemical, small-molecule microarray, 635/667 nm fluorescence (AID 1139); details: small-molecule microarray binding, fluorescence 635/667; higher = more signal
[9] = tested on: wheat germ agglutinin (Triticum aestivum), Alexa647-labelled; test: wheat germ agglutinin binders on compound microarrays, profiling panel, artefact control for SMM control-protein annotation, biochemical, small-molecule microarray, 635/667 nm fluorescence (AID 1140); details: WGA-A647 binding, 635 nm fluorescence, higher = more signal;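 further: score merges 667 nm feature emission with signal to noise over triplicate slides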
[10] = biological target: Luciferin 4-monooxygenase (Photinus pyralis) (UniProt P08659); test: firefly luciferase enzyme inhibitors, primary screen, biochemical, luminescence, purified enzyme, 2006 set (AID 1141); details: SteadyGlo luminescence, 30 min, higher = more signal, called active from +8 up or from −8 down;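 further: cell-free assay with purified firefly luciferase at 100 ng per well in PBS; test concentration not given here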
[11] = tested on: Wnt5a (protein binding on small-molecule microarray); test: Wnt5a binders on small-molecule microarray, primary screen, biophysical, 635/667 nm fluorescence (AID 1142); details: 635 nm fluorescence, higher = more signal;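 further: fluorescence read at 667 nm with signal to noise per printed feature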
[12] = cell viability in Huh7 cells, primary screen, cytotoxicity control for HCV replication inhibitor project, CellTiter-Glo luminescence, basal, 48 h (AID 1143); details: Huh7 HCV replicon, higher = more signal, called active from +8 up or from −8 down;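 further: Huh7 hepatoma cells carrying a hepatitis C replication reporter with no stimulus; test concentration not given here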
[13] = P. aeruginosa biofilm formation inhibitors, primary screen, PAO1 strain, BacTiter-Glo luminescence, LB-PBS (AID 1144); details: 12 h, higher = more signal
[14] = CREB reporter modulators without forskolin, primary screen, cell-based, PC12, CRE-LacZ reporter, unstimulated (AID 1145); details: no forskolin, luminescence, 4.5 h, higher = more signal, called active from +8 up or from −8 down
[15] = CREB reporter modulators under forskolin, primary screen, cell-based, PC12, CRE-LacZ reporter, forskolin-stimulated (AID 1146); details: luminescence, 4.5 h, higher = more signal, called active from +8 up or from −8 down;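 further: PC12 cells with 6xCRE LacZ reporter stimulated by forskolin 10 µM; beta-galactosidase reporter signal reflecting CREB driven transcription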
[16] = biological target: Streptavidin (Streptomyces avidinii) (UniProt P22629); test: streptavidin binders on small-molecule microarray, primary screen, artefact control for SMM compound annotation, biophysical, 635/667 nm fluorescence (AID 1147); details: streptavidin binding, higher = more signal;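 further: signal reflects streptavidin binding to arrayed compounds as a control protein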
[17] = small-molecule binders of probe aInhba, primary screen, biochemical, small-molecule microarray, 635/667 nm fluorescence (AID 1148); details: higher = more signal;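 further: score merges 667nm spot fluorescence with signal-to-noise for antibody binding to printed compounds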
[18] = biological target: Torsin-1A (Homo sapiens) (UniProt O14656); test: torsin A binders from cell lysate, primary screen, small-molecule microarray, wild-type, 635/667 nm (AID 1149); details: COS7 hTOR1A-WT lysate, 635 nm fluorescence, higher = more signal
[19] = biological target: Torsin-1A (Homo sapiens) (UniProt O14656); test: small-molecule binders of mutant TOR1A in lysate, primary screen, cell lysate, small-molecule microarray, COS7 lysate, 635/667 nm fluorescence (AID 1150); details: COS7 hTOR1A mutant lysate, 635 nm fluorescence, higher = more signal;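 further: score pools 667 nm emission and signal to noise measuring lysate protein binding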
[20] = tested on: Sonic hedgehog protein (Shh); test: small-molecule binders of Shh protein, primary screen, biochemical, small-molecule microarray, 635/667 nm fluorescence (AID 1151); details: small-molecule microarray binding, 635 nm fluorescence; higher = more signal;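 further: Shh protein binding to compounds spotted on small-molecule microarray slides; score combines spot fluorescence intensity with signal-to-noise across triplicate slides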

Chain of Torsin-1A (Homo sapiens) (O14656 whole entry, looked up): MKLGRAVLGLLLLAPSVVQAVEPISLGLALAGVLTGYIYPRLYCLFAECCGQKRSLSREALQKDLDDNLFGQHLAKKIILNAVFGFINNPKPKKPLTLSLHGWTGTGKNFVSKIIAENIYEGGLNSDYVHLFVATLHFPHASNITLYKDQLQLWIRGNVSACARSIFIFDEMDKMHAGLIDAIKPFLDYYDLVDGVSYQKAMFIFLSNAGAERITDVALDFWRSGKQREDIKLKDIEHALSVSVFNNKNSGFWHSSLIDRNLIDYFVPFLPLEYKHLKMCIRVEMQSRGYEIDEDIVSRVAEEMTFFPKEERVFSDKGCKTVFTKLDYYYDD
Chain of Follistatin (Homo sapiens) (P19883 whole entry, looked up): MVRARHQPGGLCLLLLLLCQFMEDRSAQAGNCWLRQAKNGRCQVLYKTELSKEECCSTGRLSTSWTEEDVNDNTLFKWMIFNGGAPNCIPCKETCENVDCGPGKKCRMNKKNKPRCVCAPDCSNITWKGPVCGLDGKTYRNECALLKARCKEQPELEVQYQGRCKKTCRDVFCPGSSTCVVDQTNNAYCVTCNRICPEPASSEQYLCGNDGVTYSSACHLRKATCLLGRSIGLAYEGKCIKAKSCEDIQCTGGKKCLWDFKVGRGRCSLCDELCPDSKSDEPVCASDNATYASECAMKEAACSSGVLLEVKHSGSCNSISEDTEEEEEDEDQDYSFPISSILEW
Chain of Streptavidin (Streptomyces avidinii) (P22629 whole entry, looked up): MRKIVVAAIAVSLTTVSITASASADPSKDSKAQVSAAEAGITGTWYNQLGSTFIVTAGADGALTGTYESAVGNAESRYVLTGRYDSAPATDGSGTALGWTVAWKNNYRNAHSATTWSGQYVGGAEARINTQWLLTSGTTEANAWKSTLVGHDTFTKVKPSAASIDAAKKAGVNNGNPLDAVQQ
Chain of Fibroblast growth factor 2 (Homo sapiens) (P09038 whole entry, looked up): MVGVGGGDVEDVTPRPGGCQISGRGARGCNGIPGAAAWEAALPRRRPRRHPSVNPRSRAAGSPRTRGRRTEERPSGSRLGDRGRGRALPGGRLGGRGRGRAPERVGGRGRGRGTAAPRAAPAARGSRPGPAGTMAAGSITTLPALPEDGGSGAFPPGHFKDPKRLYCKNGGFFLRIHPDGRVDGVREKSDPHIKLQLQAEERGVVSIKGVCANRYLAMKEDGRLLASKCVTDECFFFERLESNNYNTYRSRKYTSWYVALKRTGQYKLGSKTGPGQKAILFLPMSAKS
Chain of Focal adhesion kinase 1 (Homo sapiens) (Q05397 whole entry, looked up): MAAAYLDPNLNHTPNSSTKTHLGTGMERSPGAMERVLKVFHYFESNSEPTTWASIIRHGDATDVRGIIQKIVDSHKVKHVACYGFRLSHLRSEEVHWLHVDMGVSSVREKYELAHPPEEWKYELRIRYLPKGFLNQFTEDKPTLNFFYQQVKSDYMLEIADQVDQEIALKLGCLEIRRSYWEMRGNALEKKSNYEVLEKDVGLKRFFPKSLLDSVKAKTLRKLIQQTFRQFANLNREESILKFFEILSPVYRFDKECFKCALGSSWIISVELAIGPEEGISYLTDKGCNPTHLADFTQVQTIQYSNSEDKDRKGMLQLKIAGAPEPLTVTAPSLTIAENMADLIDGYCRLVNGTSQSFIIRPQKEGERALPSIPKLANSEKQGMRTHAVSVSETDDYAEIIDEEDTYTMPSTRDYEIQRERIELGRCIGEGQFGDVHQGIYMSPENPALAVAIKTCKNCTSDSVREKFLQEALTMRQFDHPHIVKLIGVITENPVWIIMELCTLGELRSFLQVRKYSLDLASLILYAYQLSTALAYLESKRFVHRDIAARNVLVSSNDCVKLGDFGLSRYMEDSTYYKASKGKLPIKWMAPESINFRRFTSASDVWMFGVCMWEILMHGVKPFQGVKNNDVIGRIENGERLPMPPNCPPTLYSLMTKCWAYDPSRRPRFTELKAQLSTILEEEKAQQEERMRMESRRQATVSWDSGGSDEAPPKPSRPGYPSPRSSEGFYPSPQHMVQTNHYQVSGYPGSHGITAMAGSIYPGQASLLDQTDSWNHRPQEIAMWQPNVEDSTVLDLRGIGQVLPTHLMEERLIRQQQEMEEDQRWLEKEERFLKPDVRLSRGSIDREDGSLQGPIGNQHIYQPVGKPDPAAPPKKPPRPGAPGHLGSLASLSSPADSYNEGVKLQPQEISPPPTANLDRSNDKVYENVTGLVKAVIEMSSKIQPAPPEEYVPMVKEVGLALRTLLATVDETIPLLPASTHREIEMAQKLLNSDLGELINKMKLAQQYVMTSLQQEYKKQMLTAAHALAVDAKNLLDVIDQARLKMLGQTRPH
Chain of Luciferin 4-monooxygenase (Photinus pyralis) (P08659 whole entry, looked up): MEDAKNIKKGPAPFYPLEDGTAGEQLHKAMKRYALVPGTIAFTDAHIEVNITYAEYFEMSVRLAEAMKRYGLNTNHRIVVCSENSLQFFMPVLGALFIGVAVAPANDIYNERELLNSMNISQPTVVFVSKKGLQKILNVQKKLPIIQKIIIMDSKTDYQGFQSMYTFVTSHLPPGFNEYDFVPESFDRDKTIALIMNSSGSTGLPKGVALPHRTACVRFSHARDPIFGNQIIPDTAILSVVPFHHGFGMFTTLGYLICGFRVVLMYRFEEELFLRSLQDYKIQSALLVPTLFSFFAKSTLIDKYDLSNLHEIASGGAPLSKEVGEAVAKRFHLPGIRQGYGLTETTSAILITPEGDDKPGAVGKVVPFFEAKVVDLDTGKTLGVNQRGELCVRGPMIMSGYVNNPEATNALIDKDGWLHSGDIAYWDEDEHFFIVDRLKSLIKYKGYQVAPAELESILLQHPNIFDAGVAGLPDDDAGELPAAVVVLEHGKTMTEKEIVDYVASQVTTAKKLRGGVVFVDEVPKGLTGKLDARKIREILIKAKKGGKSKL

COC(=O)C(CC#Cc1ccc2c(c1)[C@]1(C(=O)N2)[C@H](c2ccccc2OCCO)N2[C@H](c3ccccc3)[C@H](c3ccccc3)OC(=O)[C@H]2[C@@H]1C(=O)N1CCN(c2ncccn2)CC1)C(=O)OC
composite z-score [1]: 1.48
composite z-score [2]: 1.22
composite z-score [3]: 0.13
composite z-score [4]: 0.927
composite z-score [5]: 1.04
composite z-score [6]: 1
z-score [7]: -1.46
composite z-score [8]: 0.668
composite z-score [9]: 0.481
z-score [10]: -0.186 (inactive)
composite z-score [11]: 0.253
z-score [12]: -4.92 (inactive)
z-score [13]: -0.321 (inactive)
z-score [14]: -0.375 (inactive)
z-score [15]: 2.68 (inactive)
composite z-score [16]: 1.06
composite z-score [17]: -0.0695
composite z-score [18]: 1.03
composite z-score [19]: 0.498
composite z-score [20]: 1.11

COCCOC(=O)N1C(=O)[C@@]2(c3cc(C#CCC(C(=O)OC)C(=O)OC)ccc31)[C@H](C(N)=O)[C@H]1C(=O)O[C@H](c3ccccc3)[C@H](c3ccccc3)N1[C@@H]2c1ccccc1OCCO
composite z-score [1]: 0.737
composite z-score [2]: 1.09
composite z-score [3]: 0.225
composite z-score [4]: 0.927
composite z-score [5]: 1.32
composite z-score [6]: 1.57
z-score [7]: -0.116
composite z-score [8]: 1.26
composite z-score [9]: 0.556
z-score [10]: -0.617 (inactive)
composite z-score [11]: -0.0211
z-score [12]: -6.46 (inactive)
z-score [13]: -2.59 (inactive)
z-score [14]: -1.84 (inactive)
z-score [15]: -2.42 (inactive)
composite z-score [16]: 1.09
composite z-score [17]: -0.0259
composite z-score [18]: 0.0139
composite z-score [19]: 0.212
composite z-score [20]: 1.9

CC(C)C[C@H]1NC(=O)CNC(=O)[C@@]23C(=O)N[C@@H](Cc4ccccc4)C2[C@H](C)[C@@]2(C)O[C@H]2C3/C=C/C/C=C\CNC1=O (stereo not given in full)
composite z-score [1]: 0.0845
composite z-score [2]: 0.0956
composite z-score [3]: -0.419
composite z-score [4]: -0.304
composite z-score [5]: 0.67
composite z-score [6]: 0.0369
z-score [7]: -0.0605
composite z-score [8]: 0.438
composite z-score [9]: 0.813
z-score [10]: 0.151 (inactive)
composite z-score [11]: -0.0443
z-score [12]: 0.0643 (inactive)
z-score [13]: -0.0124 (inactive)
z-score [14]: 0.483 (inactive)
z-score [15]: 0.201 (inactive)
composite z-score [16]: -0.185
composite z-score [17]: -0.0719
composite z-score [18]: -0.0633
composite z-score [19]: 0.129
composite z-score [20]: 1.93

C=C[C@H](OC)[C@@H](O)c1ccc(OC)c(O)c1
composite z-score [1]: -0.495
composite z-score [2]: -1.4
composite z-score [3]: -0.833
composite z-score [4]: -1.99
composite z-score [5]: -0.857
composite z-score [6]: 0.598
z-score [7]: 0.793
composite z-score [8]: -1.82
composite z-score [9]: -0.609
z-score [10]: -1.1 (inactive)
composite z-score [11]: -0.444
z-score [12]: 0.97 (inactive)
z-score [13]: -1.34 (inactive)
z-score [14]: 0.222 (inactive)
z-score [15]: -0.904 (inactive)
composite z-score [16]: -1.56
composite z-score [17]: -0.29
composite z-score [18]: -0.874
composite z-score [19]: -0.695
composite z-score [20]: -0.734

O=C1NC(=O)C2C1C=CC(C(O)C(c1ccccc1)c1ccccc1)N2Nc1ccccn1 (stereo not given)
composite z-score [1]: 2.42
composite z-score [2]: 1.15
composite z-score [3]: 0.595
composite z-score [4]: 0.987
composite z-score [5]: 0.709
composite z-score [6]: 1.06
z-score [7]: 0.669
composite z-score [8]: -0.0403
composite z-score [9]: 0.843
z-score [10]: -2.04 (inactive)
composite z-score [11]: 0.367
z-score [12]: 0.604 (inactive)
z-score [13]: -0.725 (inactive)
z-score [14]: -0.898 (inactive)
z-score [15]: -0.804 (inactive)
composite z-score [16]: -0.0787
composite z-score [17]: 0.096
composite z-score [18]: 0.675
composite z-score [19]: 1.06
composite z-score [20]: 0.676

COCCOC(=O)N1C(=O)[C@@]2(c3cc(C#CCC(C(=O)OC)C(=O)OC)ccc31)[C@H](C(=O)N1CCc3cc(OC)c(OC)cc3C1)[C@H]1C(=O)O[C@H](c3ccccc3)[C@H](c3ccccc3)N1[C@@H]2c1ccccc1OCCO
composite z-score [1]: 0.258
composite z-score [2]: 1.2
composite z-score [3]: 0.673
composite z-score [4]: 0.698
composite z-score [5]: 1.42
composite z-score [6]: 1.6
z-score [7]: -1.28
composite z-score [8]: 1.61
composite z-score [9]: 0.281
z-score [10]: 0.888 (inactive)
composite z-score [11]: 0.725
z-score [12]: -3.46 (inactive)
z-score [13]: -0.893 (inactive)
z-score [14]: -1.14 (inactive)
z-score [15]: 0.149 (inactive)
composite z-score [16]: 0.593
composite z-score [17]: -0.025
composite z-score [18]: 0.897
composite z-score [19]: 0.949
composite z-score [20]: 1.73

COC(=O)C(CC#Cc1ccc2c(c1)[C@]1(C(=O)N2)[C@H](c2ccc(OCCO)cc2)N2[C@H](c3ccccc3)[C@H](c3ccccc3)OC(=O)[C@H]2[C@@H]1C(N)=O)C(=O)OC
composite z-score [1]: 2.32
composite z-score [2]: 1.21
composite z-score [3]: 0.307
composite z-score [4]: 0.858
composite z-score [5]: 0.0592
composite z-score [6]: -0.379
z-score [7]: -0.616
composite z-score [8]: -0.269
composite z-score [9]: 0.397
z-score [10]: -1.38 (inactive)
composite z-score [11]: -0.0885
z-score [12]: -2.24 (inactive)
z-score [13]: -0.287 (inactive)
z-score [14]: -0.0246 (inactive)
z-score [15]: 0.0658 (inactive)
composite z-score [16]: 1.42
composite z-score [17]: -0.0719
composite z-score [18]: 0.598
composite z-score [19]: -0.127
composite z-score [20]: -0.315

O=C1C2C=CC(C(O)C3CCCCC3)N(Nc3ccccc3F)C2C(=O)N1c1ccccc1 (stereo not given)
composite z-score [1]: 1.87
composite z-score [2]: 1.23
composite z-score [3]: 1.76
composite z-score [4]: 1.01
composite z-score [5]: 1.17
composite z-score [6]: -0.494
z-score [7]: -0.791
composite z-score [8]: 0.168
composite z-score [9]: 0.682
z-score [10]: -1.02 (inactive)
composite z-score [11]: 0.442
z-score [12]: -2.88 (inactive)
z-score [13]: -0.469 (inactive)
z-score [14]: 0.826 (inactive)
z-score [15]: -0.904 (inactive)
composite z-score [16]: 1.5
composite z-score [17]: 0.448
composite z-score [18]: 0.258
composite z-score [19]: 1.12
composite z-score [20]: -0.324

C=CCNC(=O)[C@H]1[C@@H]2C(=O)O[C@@H](c3ccccc3)[C@@H](c3ccccc3)N2[C@@H](c2ccc(O)cc2)[C@]12C(=O)Nc1ccc(C#CCC(C(=O)OC)C(=O)OC)cc12
composite z-score [1]: 2.01
composite z-score [2]: 1.08
composite z-score [3]: 0.144
composite z-score [4]: -0.078
composite z-score [5]: 0.636
composite z-score [6]: 0.497
z-score [7]: 0.243
composite z-score [8]: 0.0372
composite z-score [9]: -0.0126
z-score [10]: -1.37 (inactive)
composite z-score [11]: -0.223
z-score [12]: 0.15 (inactive)
z-score [13]: 0.278 (inactive)
z-score [14]: -0.471 (inactive)
z-score [15]: 0.0988 (inactive)
composite z-score [16]: -0.419
composite z-score [17]: -0.0762
composite z-score [18]: 0.685
composite z-score [19]: 0.449
composite z-score [20]: 0.414

O=C(NCC(F)(F)F)[C@@H]1c2ccccc2C(=O)N(Cc2cc(C(F)(F)F)cc(C(F)(F)F)c2)[C@H]1c1ccc(CO)cc1
composite z-score [1]: 3.22
composite z-score [2]: 0.0165
composite z-score [3]: 0.246
composite z-score [4]: -0.0773
composite z-score [5]: 0.647
composite z-score [6]: 0.295
z-score [7]: 1.89
composite z-score [8]: -0.26
composite z-score [9]: -0.352
z-score [10]: 0.839 (inactive)
composite z-score [11]: 0.362
z-score [12]: -1.49 (inactive)
z-score [13]: -0.483 (inactive)
z-score [14]: 0.701 (inactive)
z-score [15]: -1 (inactive)
composite z-score [16]: -0.49
composite z-score [17]: 0.0074
composite z-score [18]: 0.325
composite z-score [19]: 0.201
composite z-score [20]: 0.363
